From PubChem BioAssay (NCATS)
Several values for one entry are separate records, joined by “and”; a condition that tells them apart may be missing. Equal values may be shown once. Inconclusive results are not listed. Where a call stands in place of a potency, no number is given. Values without a mark were called inactive. Activity calls are given as the source filed them. Calls come from the whole dose curve; as a rule, active = well fitted inhibition curve with a large enough effect; inconclusive = small, poorly fitted or top-dose-only effect; inactive = flat fitted curve, though single readings scatter.

Legend:
[1] = system: HaCat; assay: Cytotoxic Profiling of Annotated Libraries Using Quantitative High-Throughput Screening (AID 1296008); details: Five cell lines viability, CellTiter-Glo ATP luminescence, 48-72 h; max response: stronger effect = lower value; note: potency is the fitted concentration of half-maximal effect
Outline: (§1)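 Cytotoxicity was measured as CellTiter-Glo ATP luminescence, read after 10 min at room temperature. Compound treatment of the cells lasted 48 or 72 hr at 37 degrees Celsius in a qHTS format.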

[2] = system: KB-3-1; assay: as above; details: Five cell lines viability, CellTiter-Glo ATP luminescence, 48-72 h; max response: stronger effect = lower value
Outline: as §1

[3] = system: NIH3T3; assay: as above; details: Five cell lines viability, CellTiter-Glo ATP luminescence, 48-72 h; max response: stronger effect = lower value
Outline: as §1

[4] = system: CRL-7250; assay: qHTS assay to identify novel small-molecules to repurpose for Merkel cell carcinoma treatment (AID 1296009); details: MCC and control cell lines, CellTiter-Glo viability, 72 h; at 44.8 µM (top of the series) unless noted
Outline: (§2)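 Cell viability measured by CellTiter-Glo following 72 hr compound treatment at 37 degree celsius, with NPC and MIPE libraries tested in 8- and 11-point concentration series.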

[5] = system: HACAT; assay: as above; details: MCC and control cell lines, CellTiter-Glo viability, 72 h; at 44.8 µM (top of the series) unless noted
Outline: as §2

[6] = system: MCC-13; assay: as above; details: MCC and control cell lines, CellTiter-Glo viability, 72 h; series mostly up to 46 µM
Outline: as §2

[7] = system: MCC-26; assay: as above; details: MCC and control cell lines, CellTiter-Glo viability, 72 h; series mostly up to 46 µM
Outline: as §2

[8] = system: MKL-1; assay: as above; details: MCC and control cell lines, CellTiter-Glo viability, 72 h; series mostly up to 46 µM
Outline: as §2

[9] = system: MKL-2; assay: as above; details: MCC and control cell lines, CellTiter-Glo viability, 72 h; series mostly up to 46 µM
Outline: as §2

[10] = system: HEK293T; assay: as above; details: MCC and control cell lines, CellTiter-Glo viability, 72 h; at 44.8 µM (top of the series)
Outline: as §2
Note: nearly all actives have a fitted effect of over 60% in size.

Compound	outcome [1]	max response [2]	outcome [3]	outcome [4]	outcome [5]	Potency [6]	Potency [7]	Potency [8]	Potency [9]	max response [3]	outcome [10]	max response [1]	Potency [1]	outcome [2]
CN1C(=O)CN=C(c2ccccc2)c2cc([N+](=O)[O-])ccc21	inactive	9.64%	inactive	inactive	inactive	inactive	inactive	inactive	inactive					
O=c1n(Cl)c(=O)n(Cl)c(=O)n1Cl	inactive	7.13%		inactive	inactive	inactive	inactive	inactive	inactive	2.85%				
O=C(CCCN1CCC(n2c(=O)[nH]c3ccccc32)CC1)c1ccc(F)cc1	inactive	-5.74%			inactive	inactive	inactive	inactive	inactive	0.676%				
COc1ccc(OC)c(CC(C)N)c1 (stereo unspecified)	inactive	-0.889%			inactive [at 92 µM]	inactive	inactive	inactive	inactive	-6.71%				
NC(=O)CN1CCCC1=O	inactive	4.93%		inactive	inactive	inactive	inactive	inactive	inactive	-0.768%	inactive			
COP(=S)(OC)Oc1ccc(S(N)(=O)=O)cc1	inactive	0.165%		inactive	inactive	inactive	inactive	inactive	inactive	-5.5%				
C[C@@H]1CN(C2CCC(C#N)(c3ccc(F)cc3)CC2)CC[C@]1(C(=O)O)c1ccccc1 (stereo partly specified)		-4.01%	inactive	inactive		inactive	inactive	inactive	inactive			3.21%		
O=C(NC(=O)c1c(F)cccc1F)Nc1cc(Cl)c(OC(F)(F)C(F)C(F)(F)F)cc1Cl (stereo unspecified)	inactive	8.21%		inactive	inactive	inactive	inactive	inactive		-16.1%				
CCC(OC(C)=O)C(CC(C)NC)(c1ccccc1)c1ccccc1 (stereo unspecified)		-22.1%											27.6 µM (active)	
CC(C)(C)OC(=O)c1ncn2c1[C@@H]1CCCN1C(=O)c1c(Br)cccc1-2		-1.12%	inactive	inactive		inactive	inactive	inactive	inactive			3.04%		
CCN(CC)C(C)C(=O)c1ccccc1 (stereo unspecified)	inactive	-1.49%			inactive	inactive	inactive	inactive	inactive	-1.81%				
CCCC[N+]1(C)[C@@H]2CC(OC(=O)[C@H](CO)c3ccccc3)C[C@H]1[C@@H]1O[C@@H]12 (stereo partly specified)	inactive	6.44% and 1.1%		inactive	inactive	inactive	inactive	inactive	inactive	4.56% and 3.97%	inactive	-9.09%		
CCC1(c2ccccc2)CCC(=O)NC1=O (stereo unspecified)		-6.95%		inactive		inactive	inactive	inactive	inactive	4.7%		-1.76%		
CC1=C2[C@H]3OC(=O)[C@@H](C)[C@@H]3CC[C@@]2(C)C=CC1=O	inactive	27.1%			inactive	inactive	inactive	inactive	inactive	-1.04%				
C[C@H](N)[C@H](O)c1ccc(O)c(O)c1	inactive	-14.6%			inactive	inactive	inactive	inactive		-48.1%				
CC(C)[N+](C)(CCC(C(N)=O)(c1ccccc1)c1ccccc1)C(C)C	inactive	11.9%	inactive		inactive	inactive	inactive							
CC(Cc1ccccc1)NCc1ccccc1Cl (stereo unspecified)		-8.17%				inactive	inactive	inactive	inactive	-14.1%		-41.8%		
C[N+]1(CCC(C(N)=O)(c2ccccc2)c2ccccc2)CCCCC1		6.68%	inactive			inactive	inactive	inactive	inactive		inactive	-10.3%		
COc1cc(N)c(Cl)cc1C(=O)NC1CN2CCC1CC2 (stereo unspecified)		8.72%	inactive			inactive	inactive	inactive	inactive			-3.99%		
COc1ccc2[nH]cc(CCN(C(C)C)C(C)C)c2c1		-17%				inactive	inactive	inactive		1.94%		1.43%		
CC[C@H]1C[C@H]2[C@@H]3CCC4=CC(=O)CC[C@@H]4[C@H]3CC[C@]2(C)[C@H]1O						inactive	inactive	inactive		-0.575%		2.56%		inactive
